Source: PubChem BioAssay AID1851 (National Center for Advancing Translational Sciences (NCATS), 2009)
Screen size: about 16,000 compounds; about 5,700 (36%) were called active. About 24% were inconclusive and are not listed. Calls follow the shape of the dose curve; as a rule, active = well fitted curve in the direction sought with a large enough effect; inconclusive = small, poorly fitted or top-dose-only effect, or effect the other way; inactive = no such curve, though single readings can be large or run the other way. The list shows a part of the results. Square brackets hold non-standard residues; d marks the D form. Peptide text beside a SMILES is read from it. Ac5c = NC1(C(=O)O)CCCC1

Target: Cytochrome P450 1A2 (Homo sapiens) (UniProt P05177)
Test: Cytochrome panel assay with activity outcomes
Details: recombinant CYP, pro-luciferin dealkylation, luminescence, p450-cyp1a2; series mostly up to 57.1 µM; activity, negative = inhibition: at the top concentration
% is scaled to controls: 0 for no effect and ±100 for the full control effect.

Sequence of Cytochrome P450 1A2 (Homo sapiens) (P05177 whole entry, looked up): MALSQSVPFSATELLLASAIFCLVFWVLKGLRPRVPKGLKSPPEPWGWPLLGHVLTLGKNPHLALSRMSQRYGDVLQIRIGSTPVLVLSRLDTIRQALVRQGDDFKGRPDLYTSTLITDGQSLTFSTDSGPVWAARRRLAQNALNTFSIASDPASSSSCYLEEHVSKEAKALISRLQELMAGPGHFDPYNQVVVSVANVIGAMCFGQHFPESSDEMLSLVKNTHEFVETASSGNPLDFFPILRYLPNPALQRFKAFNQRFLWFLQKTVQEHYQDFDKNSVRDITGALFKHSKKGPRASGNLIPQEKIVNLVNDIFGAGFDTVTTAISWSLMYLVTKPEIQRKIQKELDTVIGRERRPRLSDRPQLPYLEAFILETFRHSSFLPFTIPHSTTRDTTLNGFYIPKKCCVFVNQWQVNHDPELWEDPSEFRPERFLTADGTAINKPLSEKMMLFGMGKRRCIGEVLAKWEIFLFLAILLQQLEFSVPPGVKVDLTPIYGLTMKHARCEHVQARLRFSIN

AC50, active:
Cc1ccc(CNC(=O)C2CC(c3ccccc3[N+](=O)[O-])=NO2)o1 (configuration not stated) 6.31 µM, Cc1ccccc1OCCNC(=O)c1ccccc1Sc1ccccc1C#N 14.1 µM, N#Cc1cccc(-c2nccc(NCc3cccs3)n2)c1 0.251 µM, CN(C(=S)NC(=O)c1ccccc1Br)C1CCCCC1 14.1 µM, O=C(c1ccccc1)[C@H](Nc1ccc2ccccc2c1)c1ccccc1 0.794 µM, CCOC(=O)c1c(NC(=O)c2c(Br)cnn2C)c(C#N)nn1-c1ccccc1 0.631 µM, COc1ccc(Oc2ncc3nc(-c4cc(F)cc(F)c4)c(=O)n(C)c3n2)cc1 3.16 µM, O=C(Cn1c(=O)n(Cc2ccco2)c(=O)c2c3c(sc21)CCCCC3)c1ccccc1 12.6 µM, O=c1c(-c2ccc(Cl)cc2)nc2cnc(N3CCOCC3)nc2n1C[C@H]1CCCO1 2 µM, CC(=O)NNc1nc2ccccc2s1 11.2 µM, Nc1ccccc1S[C@@H](C[N+](=O)[O-])c1ccc2c(c1)OCO2 0.631 µM, Cc1nc2c(C(=O)NCc3ccc4c(c3)OCO4)c[nH]n2c(=O)c1Cc1ccccc1F 12.6 µM, Cc1ccc(C)c(/C(O)=C2/C(=O)C(=O)N(CCN3CCOCC3)C2c2ccco2)c1 (configuration not stated) 25.1 µM, O=C(COc1ccc(Cl)cc1)NCCC1=CCCCC1 11.2 µM, O=C(Nc1ccccc1N1CCOCC1)c1cnccn1 4.47 µM, N#Cc1nc(COc2ccccc2Cl)oc1NCc1ccco1 14.1 µM, O=c1cnc2cnc(N3CCOCC3)nc2n1C1CC1 6.31 µM, Cc1cc(C)c2cc(C#N)c(NCCOC(=O)c3ccccc3C)nc2c1 1.26 µM, O=[N+]([O-])c1ccc(Cl)c(CNc2ncnc3c2ncn3[C@@H]2CCCCO2)c1 5.01 µM, CCOC(=O)C1C(=O)C=C(c2ccc(C)cc2)CC1c1ccco1 (configuration not stated) 4.47 µM, Cc1cc(C=O)c(C)n1-c1ccc(NC2CCCC2)c([N+](=O)[O-])c1 0.447 µM, CC(C)CCNC(=S)NC1CCCC1 14.1 µM, Clc1ccc(-c2cc3ccccc3[nH]2)cc1 0.501 µM, Cc1ccc(/C=C/C(=O)N2CC(C)CC(C)C2)o1 (configuration not stated) 8.91 µM, CC(=O)c1sc(NC(=O)C(C)C)nc1C 10 µM, COCCNc1nc(-c2ccccc2CN(C)C)nc2ccccc12 10 µM, Cc1ccc(-c2nnc(-c3ccc4ccccc4c3)o2)cc1 0.631 µM, O=C(N/N=C/C1C(c2ccccc2)C1(Cl)Cl)c1cccc(Br)c1 (configuration not stated) 2 µM, CN(C)Cc1ccccc1-c1nccc(NCc2cccs2)n1 0.794 µM, Cn1c(=O)c(-c2ccccc2)nc2cnc(Nc3ccccc3)nc21 15.8 µM, Cc1ccc(CNC(=O)CN2C(=O)COc3ccc(C)cc32)cc1 3.16 µM, Nc1c2c(nc3ccccc13)CCC[C@H]2O 10 µM, C#C[C@]1(O)CC[C@@H]2[C@H]3CCC4=Cc5oncc5C[C@]4(C)[C@@H]3CC[C@@]21C 10 µM, Cc1cc(NC(=O)c2ccco2)ccc1-n1cnnn1 14.1 µM, Cc1cc(C)n(-c2nc(SCCN(C)C)c3c4c(sc3n2)CCCC4)n1 14.1 µM, Cc1sc(=NC(=O)c2ccco2)n(C)c1-c1ccc(F)cc1 8.91 µM, COc1ccc2c(c1)Cc1sc(NC(=O)c3ccco3)nc1-2 3.16 µM, CC(=O)N1CCC2(CC1)CCN(c1ccc(-c3ccccc3)cc1)CC2 10 µM, CC(C)=CCC1=C(OCC(=O)O)C(=O)c2ccccc2C1=O 0.501 µM, CSc1ccc(CNc2ccc(Cl)cc2)cc1 10 µM, CCn1c(SCC(=O)c2ccc3ccccc3c2)nnc1-c1cccs1 3.55 µM, CCCCNCCOCCOc1ccc(C)cc1[N+](=O)[O-] 0.794 µM, O=C(COc1ccc(Cl)cc1)N1CCN(Cc2ccc3c(c2)OCO3)CC1 5.01 µM, COC(=O)c1sccc1-c1ccc(C(=O)Nc2cccc(Cl)c2)o1 1.41 µM, O=C(NCc1cccnc1)/C(=C/c1ccc(-c2cccc(Cl)c2)o1)S(=O)(=O)c1ccccc1 25.1 µM, NCCNc1ncnc2ccc(Cl)cc12 1 µM

AC50, inactive:
CC(C)C(=O)NCCCc1ccccc1

activity, negative = inhibition, inactive:
COc1cccc(Cn2c(=O)c(-c3cc(F)cc(F)c3)nc3cnc(N4CCNCC4)nc32)c1 -17.6%, CC(=O)NC(C)C(c1cccs1)N1CCN(c2ccccc2)CC1 (configuration not stated) 5.22%, COc1ccc(NC(=O)CSc2nc(-c3ccc(C)cc3)cc(C(F)(F)F)c2C#N)cc1 16.2%, CCn1c(C)[n+](CCCS(=O)(=O)[O-])c2cc(Cl)c(Cl)cc21 -7.03%, Cc1nnc(NC(=O)CCC(=O)NCc2cccs2)s1 -18%, C/C(CCN1CCCCc2nc(C)c(C)cc21)=N\O[C@@H](C)c1cc(-c2c(C)cc(C)cc2C)no1 2.23% [at 11.4 µM], N=C(N)SCC(=O)O -10.2% [at 2.29 µM], CCOC(=O)Nc1ccc2c(c1)N(C(=O)CCN1CCOCC1)c1ccccc1S2 -7.96% [at 25.6 µM], O=C(NCc1ccco1)C(c1ccccc1)N(C(=O)Cc1cccs1)c1ccccc1F (configuration not stated) -14.5%, Cc1ccc(C(C(=O)NCc2ccco2)N(C(=O)CNC(=O)c2cccs2)c2ccc(C)cc2C)cc1 (configuration not stated) -8.95%, CC(C)Oc1ccc(C2CC(=O)NC3=C2C(=O)CCC3)cc1 (configuration not stated) -14.5%, Cc1ccnc(N)c1 -19.7%, COc1cccc([C@@H]2Oc3ccc(OC)cc3/C(=N/O[C@@H](C)c3cn([C@H]4COC[C@H]4O)nn3)[C@@H]2O)c1 8.26% [at 11.4 µM], Cc1nn(-c2ccccc2)c2c1C(c1ccc(O)c(O)c1)N1C(=N2)C(Nc2ccccc2)=Nc2ccccc21 (configuration not stated) -3.72%, COc1ccc(-n2c(=O)c(C)nc3cncnc32)cc1 -16.4%, Cc1c(C)c(C)c(CC2(C)CSC2)c(CC2(C)CSC2)c1C -16.1% [at 11.4 µM], CCOC(=O)c1ccc(NC(=O)C(=O)NCC2CCCO2)cc1 (configuration not stated) -12.1%, O=C1[C@H]2[C@H]3[C@H](O)[C@H](O)C/C(=N/OC[C@@H](O)COCc4ccco4)[C@H]3CC[C@@H]2C(=O)N1Cc1ccccc1 -10.7% [at 11.4 µM], COc1cc2cc3c(N)c(C(=O)Nc4sc(C)c(C)c4C#N)sc3nc2cc1OC -27.6%, CSc1nc2n(n1)C(c1cccc(F)c1)C(C(=O)Nc1ccc(C)cc1C)=C(C)N2 (configuration not stated) 1.58%, CCOC(=O)C1=NO[C@@]2(C=C(Br)C3(OCCCO3)[C@H]3O[C@H]32)C1 1.82% [at 11.4 µM], CCCCNC(=O)NS(=O)(=O)c1cnccc1Sc1ccc(Cl)cc1 1.56%, Cc1cc(=O)[nH]c2c1c(C)nn2C1CCOC(C)(C)C1 (configuration not stated) -2.35%, CC1=CC(=O)CC(C)(C)[C@]1(O)/C=C\C(C)=C\C(=O)O -7.1% [at 11.4 µM], Cc1nc2ncnn2c(C)c1CCC(=O)NCc1ccco1 -27.7%, CCOc1cc2[nH]c(=O)n(CCCC(=O)NCc3ccc(OC)cc3)c(=O)c2cc1OCC -7.25%, CCOc1cc2[nH]c(=S)n(CCCC(=O)NCc3ccco3)c(=O)c2cc1OCC -24.3%, O=C(CCn1c(=O)[nH]c2ccsc2c1=O)Nc1ccc(F)c(F)c1 -23%, Cc1ccc(-n2c(C)cc(C(=S)N3CCOCC3)c2C)cc1C -22.6%, CC(=O)Nc1c(C(=O)N2CCOCC2)cnn1-c1ccc(C)c(C)c1 41.4%, NCC(=O)NC1(C(=O)O)CCCC1 (H-Gly-[Ac5c]-OH) -5.18% [at 11.4 µM], CN(C)C(=O)CN(c1ccc2c(c1)OCO2)S(C)(=O)=O -14.4%, Cc1cc(C)cc(N(C(=O)C2CCCC2)C2C=CS(=O)(=O)C2)c1 (configuration not stated) 21.4%, CCOC(=O)NNC1CC(=O)N(c2ccc(OC)cc2)C1=O (configuration not stated) -9.03%, CCC1Oc2ccccc2N(CC(=O)NCCCN2CCCCC2C)C1=O (configuration not stated) -4.11%, COC(=O)C/C=C\[C@@H](C)[C@@H](/C=N\O[C@@H](C)CN1CCCc2nc(C)c(C)cc21)OC -0.522% [at 11.4 µM], O=C(O)CCC(O)=C1S(=O)(=O)OCCOS1(=O)=O -21.5% [at 11.4 µM], O=C(N/N=C1/C[C@@H](O)[C@@H](O)[C@@H]2[C@@H]3C(=O)N(Cc4ccccc4)C(=O)[C@H]3CC[C@H]12)OCc1ccccc1 -7.17% [at 11.4 µM], O=C(O)[C@@H]1[C@H](C(=O)O)[C@H]2C(=O)C=C[C@H]1N2Cc1ccccc1 -3.91% [at 2.29 µM], COc1ccc(NC(=O)N2CCCC3(CCN(C(=O)c4ccco4)CC3)C2)cc1 -10.2%, Cc1ccc(C)n1C(Cc1ccccc1)C(=O)O (configuration not stated) 6.11% [at 11.4 µM], CCC(C)NC(=O)CCS(=O)(=O)c1ccc(Br)s1 (configuration not stated) -4.87%, C[N+]1(NCC[N@@+]2(C)CCc3ccccc3C2)CCCCC1 -12.7% [at 11.4 µM], COc1cccc(N(C(=O)Cn2nnc(-c3ccc(C)cc3)n2)C(C(=O)NC(C)(C)C)c2c[nH]c3ccccc23)c1 (configuration not stated) -7.1%, O=C(c1ccc2ncsc2c1)N1CCN(c2ccc(O)cc2)CC1 -16.1%, N[C@H](CCC(=O)NCC(=O)O)C(=O)O -17.4%, Cc1ccc(S(=O)(=O)N(CCCN2CCCC2=O)Cc2cc3c(C)ccc(C)c3[nH]c2=O)cc1 -21%, Nc1ncnc2c1ncn2[C@H]1O[C@@H](C(=O)O)[C@@H](O)[C@H]1O -10.9% [at 11.4 µM], COc1ccc(NC(=O)N2CC3(CCN(C(=O)c4ccncc4)CC3)C2)cc1 -1.73%, CCOC(=O)Nc1ccc2c(c1)N(C(=O)CCN1CCN(C)CC1)c1ccccc1S2 -15.3%, COC(=O)NCC(c1cccnc1)N1CCN(c2ccccc2OC)CC1 (configuration not stated) -22.4%, COc1cccc(N2CCN(C(=O)Nc3ccc4c(c3)NC(=O)CO4)CC2)c1 -9.31%, OC1CC2CC[C@H](C1)N2CCCN1c2ccccc2Sc2ccc(Cl)cc21 (some centres not stated) -12.5% [at 11.4 µM], COC(=O)c1ccc(NC(=O)C2CCCCC2C(=O)O)cc1 (configuration not stated) 11.3%, COc1ccc(-n2c(CNC(=O)c3cc(OC)c(OC)c(OC)c3)n[nH]c2=S)cc1 -29.2%
